Our source for the growth values is PubChem BioAssay (NCI).

About 83,000 compounds went through this panel and 20% of them were active in at least one assay; those are over-represented in the sample as a whole.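 Results are percent growth after 48 hours of single-concentration exposure. 100 means growth as in untreated cells, lower positive values show inhibition; negative values down to -100 show cell death.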 Unmarked numbers belong to inactive results. The source made the active and inactive calls. The calls were made as follows: active = growth percent below 10; inactive = the rest.

Some test systems named below: NCI-H23 lung; NCI-H226 lung; NCI-H322M lung; HOP-62 NSCLC; NCI-H460 lung; HOP-92 NSCLC; NCI-H522 lung; A549/ATCC NSCLC; 786-0 renal; DU-145 prostate; MALME-3M melanoma; MDA-MB-231 breast; RXF 393 renal; SF-268 CNS; SF-295 CNS; SF-539 CNS; UACC-257 melanoma; M14 melanoma; K-562 leukemia; COLO 205 colon.
Experiment in all cases: NCI-60 one-dose screen, 48 h (100 = growth as untreated, 0 = no growth, -100 = all killed)
What all share (details): 10 µM unless noted

In the case of `O=c1c(-c2ccc3c(c2)OCO3)coc2c(CO)c(O)ccc12`, the growth with NCI-H23 lung was 56.8%; in the assay on NCI-H226 lung it was -35.6% (active); in the assay on NCI-H322M lung, 16.6%; with HOP-62 NSCLC, -54.1% (active); in the assay with NCI-H460 lung, 9.52% (active); in the assay with HOP-92 NSCLC, -21.6% (active). Moreover, the growth in the assay on NCI-H522 lung is 36.7%; with A549/ATCC NSCLC, 49.2%; in the assay on 786-0 renal, 23.6%; in the assay on DU-145 prostate, -20.8% (active); with MALME-3M melanoma it was -45.1% (active); in the assay on MDA-MB-231 breast, -33.6% (active). Besides, the growth with RXF 393 renal was -84% (active); in the assay with SF-268 CNS, -43.3% (active); with SF-295 CNS, 3.29% (active); in the assay on SF-539 CNS it was -9.82% (active); in the assay on UACC-257 melanoma, 9.01% (active); in the assay on M14 melanoma, 45%.

Regarding `CCn1c(C)nc([N+](=O)[O-])c1Sc1nc(N)nc2nc[nH]c12`, the growth was 28.8% in the assay on NCI-H23 lung; 44.3% in the assay with NCI-H226 lung; 50.9% in the assay on NCI-H322M lung; 24.9% in the assay with HOP-62 NSCLC; 10.7% in the assay with NCI-H460 lung; 54.9% in the assay with HOP-92 NSCLC. In addition, the growth in the assay on NCI-H522 lung was 42.6%; with A549/ATCC NSCLC, 53.9%; in the assay with 786-0 renal, 24.6%; in the assay with DU-145 prostate, 24.4%; in the assay on K-562 leukemia, 17.3%; with MALME-3M melanoma, 53.2%. The growth is 42.3% in the assay with MDA-MB-231 breast; 36% in the assay with RXF 393 renal; 31.3% in the assay with SF-268 CNS; 23.8% with SF-295 CNS; 26.7% in the assay with SF-539 CNS; 39.7% in the assay with UACC-257 melanoma. Also, the growth in the assay with M14 melanoma is 8.02% (active).

As for `CC(C)C1(C(C)C)NC(=O)NC1=O`, the growth in the assay with NCI-H23 lung was 99.2%; with NCI-H226 lung it was 102%; with NCI-H322M lung it was 119%; with HOP-62 NSCLC it was 96.6%; in the assay on NCI-H460 lung it was 99.9%; with HOP-92 NSCLC, 93.2%. Also, the growth with NCI-H522 lung was 94.8%; in the assay with A549/ATCC NSCLC it was 101%; with 786-0 renal it was 101%; in the assay on DU-145 prostate, 93.7%; in the assay with K-562 leukemia it was 108%; in the assay with MALME-3M melanoma it was 163%. The growth in the assay on MDA-MB-231 breast was 109%; with RXF 393 renal, 107%; with SF-268 CNS, 94%; in the assay with SF-295 CNS, 99.4%; in the assay on SF-539 CNS, 91.6%; in the assay with UACC-257 melanoma, 106%. The growth in the assay with M14 melanoma was 110%.

For `Cc1c(C(C)(C)C)cc(C(C)(C)C)c2c1CN(C)CO2`, the growth is 102% with NCI-H23 lung; 111% in the assay on NCI-H226 lung; 105% with NCI-H322M lung; 103% in the assay with HOP-62 NSCLC; 123% in the assay with NCI-H460 lung; 112% with HOP-92 NSCLC. The growth was 93.4% in the assay with NCI-H522 lung; 111% in the assay with A549/ATCC NSCLC; 105% in the assay with 786-0 renal; 112% in the assay on DU-145 prostate; 99.4% in the assay with K-562 leukemia; 95.5% in the assay with MALME-3M melanoma. For the same compound, the growth in the assay with MDA-MB-231 breast is 110%; with RXF 393 renal it was 122%; with SF-268 CNS it was 103%; with SF-295 CNS, 103%; in the assay on SF-539 CNS, 103%; in the assay with UACC-257 melanoma, 99.5%. In addition, the growth with M14 melanoma is 118%.

On to `CCC1S/C(=N\N=C(/C)c2cc3ccccc3o2)N(c2ccccc2)C1=O` (configuration not stated), for which the growth in the assay on NCI-H23 lung was 93.6%; with NCI-H226 lung it was 108%; with NCI-H322M lung, 92.2%; in the assay with HOP-62 NSCLC, 101%; in the assay on NCI-H460 lung, 123%; in the assay on HOP-92 NSCLC, 47%. The growth in the assay with NCI-H522 lung is 88.3%; with A549/ATCC NSCLC, 113%; in the assay with 786-0 renal, 103%; in the assay on DU-145 prostate, 161%; in the assay on K-562 leukemia it was 79.8%; with MALME-3M melanoma, 105%. The growth is 85.4% in the assay with MDA-MB-231 breast; 98.7% with RXF 393 renal; 202% in the assay with SF-268 CNS; 128% in the assay on SF-295 CNS; 135% in the assay with SF-539 CNS; 118% with UACC-257 melanoma. Further, the growth in the assay on M14 melanoma was 101%.

Consider `CC(=O)N1N=C(CCC(=O)c2nc3ccc([N+](=O)[O-])cc3[nH]2)OC1c1ccc(O)cc1` (configuration not stated), for which the growth was 93.2% in the assay on NCI-H23 lung; 101% with NCI-H226 lung; 99% with NCI-H322M lung; 91.2% with HOP-62 NSCLC; 103% in the assay on NCI-H460 lung; 118% in the assay on HOP-92 NSCLC. For the same compound, the growth in the assay with NCI-H522 lung was 51.3%; in the assay with A549/ATCC NSCLC, 106%; in the assay on 786-0 renal, 106%; in the assay on DU-145 prostate it was 108%; in the assay with MALME-3M melanoma, 94.4%; in the assay on MDA-MB-231 breast, 102%. Besides, the growth with RXF 393 renal is 111%; in the assay with SF-268 CNS it was 97.7%; in the assay with SF-295 CNS, 96.4%; in the assay on SF-539 CNS, 100%; in the assay on UACC-257 melanoma, 103%; with M14 melanoma, 103%.

`CN1C(=O)C2(SCC(C(=O)NCC(=O)OC(C)(C)C)N2C(=O)C2CCCCC2)c2ccccc21` (configuration not stated): the growth was 94.4% in the assay on NCI-H23 lung; 91.6% with NCI-H226 lung; 95.3% with NCI-H322M lung; 95% in the assay with HOP-62 NSCLC; 102% in the assay on NCI-H460 lung; 85.8% in the assay with HOP-92 NSCLC. Also, the growth in the assay on NCI-H522 lung was 80.9%; in the assay on A549/ATCC NSCLC, 95.2%; in the assay with 786-0 renal, 94.7%; with DU-145 prostate, 105%; in the assay with MALME-3M melanoma it was 101%; with MDA-MB-231 breast, 100%. Besides, the growth in the assay on RXF 393 renal is 105%; in the assay on SF-268 CNS it was 96.7%; in the assay with SF-295 CNS, 96.9%; in the assay with SF-539 CNS, 99.8%; with UACC-257 melanoma, 92.7%.

As to `C#C[C@@]1(O)[C@@H](CO)O[C@@H](n2cc(Br)c3c(Cl)ccnc32)[C@@H]1O`, the growth was 31.9% in the assay on NCI-H23 lung; 47.2% in the assay with NCI-H226 lung; 11.7% in the assay with NCI-H322M lung; 36.4% with HOP-62 NSCLC; 45% in the assay with NCI-H460 lung; -60.5% (active) in the assay with HOP-92 NSCLC. The growth was 32% in the assay on NCI-H522 lung; 46.2% with A549/ATCC NSCLC; 33.5% in the assay on 786-0 renal; -41.3% (active) with DU-145 prostate; 14.3% in the assay on K-562 leukemia; 62.1% with MALME-3M melanoma. In addition, the growth with MDA-MB-231 breast is -26.6% (active); with RXF 393 renal, -15.9% (active); in the assay with SF-268 CNS it was 61.7%; in the assay with SF-295 CNS, 26.6%; in the assay on SF-539 CNS it was 17.8%; in the assay with UACC-257 melanoma, 91.3%. For the same compound, in the assay on M14 melanoma, the growth was 62.4%.

In the case of `Cc1cc(N2CCOCC2)nc(N(CCNc2ccnc3cc(Cl)ccc23)Cc2ccco2)n1`, the growth with NCI-H23 lung was 58%; in the assay with NCI-H226 lung, 60.5%; with NCI-H322M lung, 41.8%; in the assay with HOP-62 NSCLC, 36.5%; with NCI-H460 lung, 47.3%; with HOP-92 NSCLC, 46.7%. Further, the growth in the assay on NCI-H522 lung is 13.9%; in the assay on A549/ATCC NSCLC, 50.7%; with 786-0 renal, 5.93% (active); in the assay with COLO 205 colon, -4.11% (active); in the assay on DU-145 prostate, 53.4%; in the assay with MALME-3M melanoma, 62.8%. Besides, the growth was 7.62% (active) in the assay with MDA-MB-231 breast; 10.6% in the assay with RXF 393 renal; 71.8% in the assay on SF-268 CNS; 6.25% (active) with SF-295 CNS; -31.8% (active) in the assay with SF-539 CNS; 49.8% in the assay on UACC-257 melanoma. The growth with M14 melanoma is 39.5%.
